Where a name gives a salt, the structure may show the parent alone.

The assay has as its system PBMC-derived induced microglia-like cells (piMGLC). The assay is described as follows: synaptosome phagocytic index relative to DMSO control (fraction of DMSO); higher = more phagocytosis. Conditions: concentration: 10 uM (2 uM for compounds listed in Table S2); pretreatment time: 24 h; assay time: 3 h. The procedure: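 PBMC-derived induced microglia-like cells (piMGLCs) in 96-well plates were pretreated for 24 h with CNS-penetrant library compounds (MedChemExpress HY-L028), mostly at 10 uM; Table S2 lists 9 compounds at 2 uM. pHrodo-Red-labelled human iPSC-neuron synaptosomes (3 ug/well) were then added for 3 h, and cells were fixed and imaged by confocal microscopy. Phagocytic index (synaptosome area / cell count, CellProfiler) is a mean over 3 replicate wells on different plates, normalized to the DMSO control. Compounds leaving <10% of DMSO cell count were marked toxic and given no value.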
As for `CC(C)(NC(=O)O[C@@H]1CN2CCC1CC2)c1csc(-c2ccc(F)cc2)n1` [Ibiglustat_(L-Malic_acid)], the synaptosome phagocytic index came to 1.05.

Regarding `CCN(C)C(=O)Oc1cccc([C@H](C)N(C)C)c1` [Rivastigmine_(tartrate)], the synaptosome phagocytic index stood at 1.02.

Take `CN1CCc2ccccc2C1CNC(=O)c1ccc(Cl)c(Cl)c1` (stereo unspecified): the synaptosome phagocytic index is 0.901.

For `CN1C[C@H](C(=O)N[C@]2(C)O[C@@]3(O)[C@@H]4CCCN4C(=O)[C@H](Cc4ccccc4)N3C2=O)C[C@@H]2c3cccc4[nH]cc(c34)C[C@H]21` [Dihydroergotamine_(mesylate)], the synaptosome phagocytic index stood at 0.976.

Consider `Cn1cc(C2=C(c3cn(C4CCN(Cc5ccccn5)CC4)c4ccccc34)C(=O)NC2=O)c2ccccc21` [Enzastaurin], for which the synaptosome phagocytic index stood at 0.997.

As to `C=C(C)[C@H]1CN[C@H](C(=O)O)[C@H]1CC(=O)O` [Kainic_acid], the synaptosome phagocytic index was found to be 0.701.

For `CNCC/C=C/c1cccnc1` [Rivanicline_hemioxalate], the synaptosome phagocytic index was found to be 0.922.

Consider `Clc1ccc(N2CCN(Cc3c[nH]c4ncccc34)CC2)cc1`, for which the synaptosome phagocytic index is 0.89.

In the case of `CN(C)c1cc2c(cc1Sc1nc3c(N)nccc3n1CCNCC(C)(C)C)OCO2` [Debio_0932], the synaptosome phagocytic index was 0.767.

Consider `NCC1(CC(=O)O)CCCCC1` [Gabapentin], for which the synaptosome phagocytic index was 0.686.

On to `COc1cc2c(cc1OC)C1CC(=O)C(CC(C)C)CN1CC2` (stereo unspecified) [Tetrabenazine], for which the synaptosome phagocytic index was 0.906.

`CCN(CCCl)Cc1ccccc1Br` [DSP-4_(hydrochloride)]: the synaptosome phagocytic index was determined as 1.15.

`Cc1cccc([C@H](C)c2c[nH]cn2)c1C` [Dexmedetomidine_(hydrochloride)]: the synaptosome phagocytic index turned out to be 0.931.

Turning to `O=C(NO)c1cnc(NC2(c3ccccc3)CCC(F)(F)CC2)nc1`, the synaptosome phagocytic index was found to be 0.867.

In the case of `CCC(=O)O[C@H]1CC[C@H]2[C@@H]3CCC4=CC(=O)CC[C@]4(C)[C@H]3CC[C@]12C` [Testosterone_propionate], the synaptosome phagocytic index worked out at 0.807.

Turning to `CCOC(=O)c1cncn1[C@H](C)c1ccccc1` [Etomidate], the synaptosome phagocytic index was determined as 0.926.

Consider `CNC(=O)ON(C(C)=O)C(=O)NC` [Caracemide], for which the synaptosome phagocytic index turned out to be 0.78.

Take `C1=CC[C@@H](c2cccnc2)NC1` [Anatabine_(dicitrate)]: the synaptosome phagocytic index was 0.984.

As to `NCC(CC(=O)O)c1ccc(Cl)cc1` (stereo unspecified) [Baclofen], the synaptosome phagocytic index was found to be 0.783.

As to `COc1ccc(OC)c(C(=O)N[C@@H]2CN3CCC2CC3)c1`, the synaptosome phagocytic index was 0.646.

For the molecule `CCOC(=O)c1cncn1[C@H](C)c1ccccc1` [Etomidate_(hydrochloride)], the synaptosome phagocytic index worked out at 0.749.

With `Cn1c(CCCC(=O)O)nc2cc(N(CCCl)CCCl)ccc21` [Bendamustine_(hydrochloride)], the synaptosome phagocytic index is 0.95.

For the molecule `N[C@@H]1C[C@H]1c1ccccc1` [Tranylcypromine_(hemisulfate)], the synaptosome phagocytic index is 0.949.

Consider `CCN(C)C(=O)Oc1cccc([C@H](C)N(C)C)c1` [Rivastigmine], for which the synaptosome phagocytic index came to 1.03.

As to `NCCc1c[nH]c2ccc(O)cc12` [Serotonin_hydrochloride], the synaptosome phagocytic index was determined as 0.812.

Turning to `COc1ccc(C(CN(C)C)C2(O)CCCCC2)cc1` (stereo unspecified) [Venlafaxine_(hydrochloride)], the synaptosome phagocytic index came out at 1.02.

Consider `CC[C@@H](C(N)=O)N1CCCC1=O` [Levetiracetam], for which the synaptosome phagocytic index turned out to be 0.711.

Turning to `Cc1sc2c(c1C)C(c1ccc(Cl)cc1)=N[C@@H](CC(=O)OC(C)(C)C)c1nnc(C)n1-2`, the synaptosome phagocytic index came out at 0.3.

Regarding `COc1ccc(C=C2CCCN=C2c2cccnc2)c(OC)c1` [GTS-21_(dihydrochloride)], the synaptosome phagocytic index came out at 0.922.

As to `CN(C)C(=O)Oc1ccc[n+](C)c1` [Pyridostigmine_(bromide)], the synaptosome phagocytic index stood at 0.814.

With `FC(F)(F)c1ccc(N2CCNCC2)nc1Cl`, the synaptosome phagocytic index is 1.17.

Consider `O=S(=O)(CC1CS1)c1ccc(Oc2ccccc2)cc1` (stereo unspecified), for which the synaptosome phagocytic index is 0.514.

`COc1cccc(NCC(F)Cn2c3ccc(Br)cc3c3cc(Br)ccc32)c1` (stereo unspecified): the synaptosome phagocytic index amounted to 0.0819.

Consider `CC(C)(NC(=O)O[C@@H]1CN2CCC1CC2)c1csc(-c2ccc(F)cc2)n1` [Ibiglustat], for which the synaptosome phagocytic index was 1.26.

Turning to `C/C(=C\c1csc(C)n1)[C@@H]1C[C@@H]2O[C@]2(C)CCC[C@H](C)[C@H](O)[C@@H](C)C(=O)C(C)(C)[C@@H](O)CC(=O)O1` [Epothilone_B], the synaptosome phagocytic index stood at 0.842.

As to `CN1Cc2cc(Cl)ccc2-n2c(nnc2[C@H]2CC[C@H](Oc3ccccn3)CC2)C1` [Balovaptan], the synaptosome phagocytic index stood at 1.09.

For the origin of these results see the supplement of paper PMC12339681.
